Measured values as given in PubChem BioAssay AID1004 (SRMLSC, 2008).
A number with no mark means an inactive call. Calls of active or inactive are those of the source.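 The calls were made as follows: active = viability at 10 µM of 29.74% or lower, 3 SD below the compound median; inactive = the rest.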

Assay: viability of HCT116 lacking mutant beta-catenin – cell-based, DP diverse set, validation, pilot screen (AID 1004)
Details: HCT116 (mutant beta-catenin deleted) viability, CellTiter-Glo, 60 h; at 10 µM; stronger effect = lower value

| Structure (SMILES) | viability |
| --- | --- |
| COc1ccc(CC(N)C(=O)N[C@H]2[C@@H](O)[C@H](n3cnc4c(N(C)C)ncnc43)O[C@@H]2CO)cc1 (stereo not given in full) | 7.16% (active) |
| Cc1c2oc3c(C)ccc(C(=O)N[C@@H]4C(=O)N[C@H](C(C)C)C(=O)N5CCC[C@H]5C(=O)N(C)CC(=O)N(C)[C@@H](C(C)C)C(=O)O[C@@H]4C)c3nc-2c(C(=O)N[C@@H]2C(=O)N[C@H](C(C)C)C(=O)N3CCC[C@H]3C(=O)N(C)CC(=O)N(C)[C@@H](C(C)C)C(=O)O[C@@H]2C)c(N)c1=O | 26% (active) |
| C[C@]12CC[C@@H]3c4ccc(O)cc4CC[C@H]3[C@@H]1CC[C@H]2O | 91.1% |
| NCC(=O)N[C@@H](CCCN=C(N)N)C(=O)NCC(=O)N[C@@H](CC(=O)O)C(=O)N[C@@H](CC(N)=O)C(=O)N1CC[C@@H](C(=O)O)C1 | 95.6% |
| C/C(=C\CNc1ncnc2c1ncn2[C@@H]1O[C@H](CO)[C@@H](O)[C@H]1O)CO | 102% |
| COc1cc(CNC(=O)CCCC/C=C/C(C)C)ccc1O | 95.2% |
| CC(C)CC(=O)N[C@H](C(=O)N[C@H](C(=O)N[C@@H](CC(C)C)[C@@H](O)CC(=O)N[C@@H](C)C(=O)N[C@@H](CC(C)C)[C@@H](O)CC(=O)O)C(C)C)C(C)C | 100% |
| O=c1[nH]c(=O)n(C2CCCO2)cc1F (stereo not given) | 94.9% |
| C[C@@H]1C(=O)O[C@@H]2CC34C5CC(C(C)(C)C)[C@]36C(O)C(=O)O[C@@H]6O[C@@]4(C(=O)O5)[C@@]12O (stereo not given in full) | 72.1% |
| NCCNS(=O)(=O)c1cccc2c(Cl)cccc12 | 95.7% |
| C=C1C(=O)[C@]23[C@H](O)[C@H]1CC[C@H]2[C@@]12COC3(O)[C@H](O)[C@@H]1C(C)(C)CC[C@@H]2O | 88% |
| C[C@]12CCC(=O)C=C1CC[C@@H]1[C@@H]2[C@@H](O)C[C@@]2(C)[C@H]1CC[C@]2(O)C(=O)CO | 98.9% |
| O=c1c2ccccc2nc2n1CCc1c-2[nH]c2ccccc12 | 90.5% |
| Nc1c(N=Nc2ccc(-c3ccc(N=Nc4cc(S(=O)(=O)O)c5ccccc5c4N)cc3)cc2)cc(S(=O)(=O)O)c2ccccc12 | 83% |
| CC(C)NCC(O)COc1cccc2ccccc12 (stereo not given) | 94.6% |
| O=C(c1ccccc1)c1ccccc1 | 97.8% |
| C=C1CC[C@H](O)C/C1=C/C=C1\CCC[C@]2(C)[C@@H]([C@H](C)CCCC(C)C)CC[C@@H]12 | 104% |
| Clc1ccc2ncnc(NCc3ccc4c(c3)OCO4)c2c1 | 95.8% |
| CC[n+]1c(-c2ccccc2)c2cc(N)ccc2c2ccc(N)cc21 | 51.3% |
| C[C@H](CS)C(=O)N1CCC[C@H]1C(=O)O | 93.8% |
| Nc1c2c(nc3ccccc13)CCCC2 | 99.8% |
| COc1c(C)c2c(c(O)c1C/C=C(\C)CCC(=O)O)C(=O)OC2 | 49.1% |
| CC(C)=CCC/C(C)=C/COc1ccc2ccc(=O)oc2c1 | 96.8% |
| O=C1OC(c2cc(I)c(O)c(I)c2)(c2cc(I)c(O)c(I)c2)c2ccccc21 | 97.5% |
| COc1ccc(C2CNC(=O)C2)cc1OC1CCCC1 (stereo not given) | 99.4% |
| C[C@@]12C=Cc3occc3C1CC[C@@]13C[C@@H](CCC12)[C@@](O)(CO)C3 (stereo not given in full) | 94.3% |
| COc1ccc2c(c1)c(CC(=O)O)c(C)n2C(=O)c1ccc(Cl)cc1 | 101% |
| O=c1c(O)c(-c2ccc(O)c(O)c2)oc2cc(O)cc(O)c12 | 93% |
| O=C(c1ccc(F)cc1)C1CCN(CCn2c(=O)[nH]c3ccccc3c2=O)CC1 | 104% |
| CO[C@@H]1[C@@H](OC(N)=O)[C@@H](O)[C@H](Oc2ccc3c(O)c(NC(=O)c4ccc(O)c(CC=C(C)C)c4)c(=O)oc3c2C)OC1(C)C | 99.5% |
